Data: PubChem BioAssay AID1159580 (chemical genetic matrix, 2015)
Values joined by “and” are separate entries in the source; they are usually repeats but may differ in a detail not shown here. Equal values may be shown once. Screen size: about 5,500 compounds; about 2,000 (36%) were called active. Inconclusive results (about 18%) are left out. No stated cut-off is given here; in the data, active means normalized growth mostly below about 0.91 (no sharp cut-off); inconclusive means no clear call, values can overlap the other calls; inactive means mostly above about 0.92. The list shows a part of the results.

Experiment: chemical genetic growth profiling, strain panel (AID 1159580);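 further: tested at 20 µM; growth read once vehicle control cultures reached saturation at 30 °C; 1 = growth at the plate median or of vehicle wells; lower values mean less growth of the strain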
Details: S. cerevisiae deletion strains, growth OD

Measured: normalized growth

Cn1nnnc1SCC1=C(C(=O)O)N2C(=O)C(NC(=O)C(OC=O)c3ccccc3)C2SC1 (stereo unspecified)
inactive: locus YAL021C, strain ccr4, active compounds read low 1.02 | locus YAL026C, strain drs2, active compounds read low 0.999 | locus YAL030W, strain snc1, active compounds read low 1 | locus YBL061C, strain skt5, active compounds read low 1.01 | locus YBR009C, strain hhf1, active compounds read low 1.04 | locus YBR021W, strain FUR4, active compounds read low 0.986 | locus YBR023C, strain chs3, active compounds read low 0.998 | locus YBR171W, strain sec66, active compounds read low 0.984 | locus YBR229C, strain ROT2, active compounds read low 1 | locus YBR231C, strain swc5, active compounds read low 1.01 | locus YBR279W, strain paf1, active compounds read low 0.999 | locus YCL011C, strain gbp2, active compounds read low 1 | locus YCL016C, strain dcc1, active compounds read low 1 | locus YCL029C, strain bik1, active compounds read low 1.03 | locus YCL061C, strain MRC1, active compounds read low 0.991 | locus YCL069W, strain vba3, active compounds read low 0.992 | locus YCR088W, strain abp1, active compounds read low 0.998 | locus YDL005C, strain med2, active compounds read low 0.991 | locus YDL035C, strain GPR1, active compounds read low 1.01 | locus YDL040C, strain nat1, active compounds read low 1 | locus YDL074C, strain BRE1, active compounds read low 1.02 | locus YDL101C, strain DUN1, active compounds read low 1.01 | locus YDL134C, strain PPH21, active compounds read low 1.01 | locus YDL185W, strain tfp1, active compounds read low 1.01 | locus YDL192W, strain arf1, active compounds read low 1.02 | locus YDR001C, strain nth1, active compounds read low 0.991 | locus YDR069C, strain doa4, active compounds read low 1 | locus YDR101C, strain arx1, active compounds read low 1.03 | locus YDR137W, strain rgp1, active compounds read low 1.02 | locus YDR150W, strain NUM1, active compounds read low 1 | locus YDR159W, strain sac3, active compounds read low 0.979 | locus YDR162C, strain NBP2, active compounds read low 1.01 | locus YDR195W, strain ref2 0.949 | locus YDR297W, strain sur2, active compounds read low 0.992 | locus YDR318W, strain mcm21, active compounds read low 1.02 | locus YDR334W, strain swr1, active compounds read low 0.995 | locus YDR335W, strain msn5, active compounds read low 1 | locus YDR388W, active compounds read low 1.02 | locus YDR392W, strain spt3, active compounds read low 0.995 | locus YDR502C, strain sam2, active compounds read low 1.02 | locus YEL003W, strain gim4, active compounds read low 1 | locus YEL037C, strain rad23, active compounds read low 0.994 | locus YEL061C, strain CIN8 (second series), active compounds read low 0.991 | locus YEL061C, strain CIN8, active compounds read low 1 | locus YER015W, strain faa2, active compounds read low 1 | locus YER016W, strain bim1, active compounds read low 0.997 | locus YER110C, active compounds read low 1.03 | locus YER111C, strain swi4, active compounds read low 0.998 | locus YER155C, strain BEM2 (second series), active compounds read low 0.977 | locus YER155C, strain BEM2, active compounds read low 0.99 | locus YER167W, strain BCK2, active compounds read low 1 | locus YFR010W, strain ubp6, active compounds read low 0.995 | locus YGL078C, strain dbp3, active compounds read low 1.03 | locus YGL086W, strain mad1, active compounds read low 1.01 | locus YGL167C, strain pmr1, active compounds read low 1 | locus YGL173C, strain kem1, active compounds read low 0.997 | locus YGL227W, strain vid30, active compounds read low 0.993 | locus YGL240W, strain doc1, active compounds read low 0.978 | locus YGL248W, strain PDE1, active compounds read low 1.01 | locus YGL253W, strain hxk2, active compounds read low 1.01 | locus YGR078C, strain PAC10, active compounds read low 0.994 | locus YGR135W, strain pre9, active compounds read low 1.02 | locus YGR229C, strain SMI1, active compounds read low 1.01 | locus YGR252W, strain gcn5, active compounds read low 1.03 | locus YHR013C, strain ard1, active compounds read low 1 | locus YHR027C, strain rpn1, active compounds read low 0.995 | locus YHR030C, strain SLT2, active compounds read low 0.999 and 1.01 | locus YHR079C, strain IRE1 (second series), active compounds read low 1.02 | locus YHR079C, strain IRE1, active compounds read low 0.985 | locus YHR094C, strain hxt1, active compounds read low 1.03 | locus YHR129C, strain ARP1, active compounds read low 0.998 | locus YHR142W, strain chs7, active compounds read low 1.02 | locus YHR200W, strain rpn10, active compounds read low 1.02 | locus YIL066C, strain RNR3, active compounds read low 1 | locus YIL073C, strain SPO22, active compounds read low 1.07 | locus YIL125W, strain kgd1, active compounds read low 1.01 | locus YIR030C, strain dcg1, active compounds read low 1.03 | locus YJL092W, strain hpr5, active compounds read low 0.993 | locus YJL095W, strain BCK1 (second series), active compounds read low 1.01 | locus YJL095W, strain BCK1, active compounds read low 1 and 0.969 | locus YJL115W, strain asf1, active compounds read low 0.985 | locus YJL129C, strain trk1, active compounds read low 1 | locus YJL134W, strain LCB3, active compounds read low 1 | locus YJL154C, strain vps35, active compounds read low 1 | locus YJL164C, strain tpk1, active compounds read low 1.01 | locus YJL166W, strain qcr8, active compounds read low 1.01 | locus YJL168C, strain set2, active compounds read low 1.01 | locus YJL187C, strain SWE1 (second series), active compounds read low 1 | locus YJL187C, strain SWE1, active compounds read low 0.986 | locus YJR043C, strain POL32, active compounds read low 1.01 | locus YJR066W, strain TOR1, active compounds read low 0.954
